# Reference: publication PMC7862700, “An all-to-all approach to the identification of sequence-specific readers for epigenetic DNA modifications on cytosine”
# Tests used:
# Assay in all cases: DAPPL (digital affinity profiling via proximity ligation, sequencing); 10 mM Tris-HCl pH 7.5, 50 mM NaCl, 1 mM DTT, 4% glycerol, room temperature, 30 min; GST-TFs on glutathione beads, 16-mer random dsDNA library, 0.1% formaldehyde crosslink after washing; high values mean tight binding
# FEV = molecular target: T1, FEV (Homo sapiens, UniProt Q99581 1-238); settings: protein: recombinant; tags: N-terminal GST; dsDNA, one strand shown
# T1 sequence: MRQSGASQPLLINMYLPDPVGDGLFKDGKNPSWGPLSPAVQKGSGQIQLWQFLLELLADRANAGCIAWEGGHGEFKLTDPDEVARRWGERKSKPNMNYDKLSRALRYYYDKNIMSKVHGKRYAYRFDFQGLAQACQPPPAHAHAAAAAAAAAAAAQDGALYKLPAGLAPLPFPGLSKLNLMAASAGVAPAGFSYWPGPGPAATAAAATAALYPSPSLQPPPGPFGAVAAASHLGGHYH
# In short: (§1)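 After expression in yeast as GST fusions, human transcription factors were bound to glutathione beads, DNA-barcoded and mixed with a tag-only sample. The pools were incubated with 200 nmole of a 16-mer random double-stranded DNA library in Tris/NaCl/DTT/glycerol buffer (30 min, room temperature), washed and crosslinked with 0.1% formaldehyde. Proximity ligation with BsaI/T4 ligase ran for 1 h at 37 °C, before PCR amplification and sequencing on an Illumina NextSeq500. Binding signal is a hexamer's read frequency for a factor divided by its frequency for the tag-only sample.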
# ETV5 = ETV5 (Homo sapiens, UniProt P41161 1-510); settings: protein: recombinant; tags: N-terminal GST; dsDNA, one strand shown
# Chain of ETV5 (P41161 whole entry): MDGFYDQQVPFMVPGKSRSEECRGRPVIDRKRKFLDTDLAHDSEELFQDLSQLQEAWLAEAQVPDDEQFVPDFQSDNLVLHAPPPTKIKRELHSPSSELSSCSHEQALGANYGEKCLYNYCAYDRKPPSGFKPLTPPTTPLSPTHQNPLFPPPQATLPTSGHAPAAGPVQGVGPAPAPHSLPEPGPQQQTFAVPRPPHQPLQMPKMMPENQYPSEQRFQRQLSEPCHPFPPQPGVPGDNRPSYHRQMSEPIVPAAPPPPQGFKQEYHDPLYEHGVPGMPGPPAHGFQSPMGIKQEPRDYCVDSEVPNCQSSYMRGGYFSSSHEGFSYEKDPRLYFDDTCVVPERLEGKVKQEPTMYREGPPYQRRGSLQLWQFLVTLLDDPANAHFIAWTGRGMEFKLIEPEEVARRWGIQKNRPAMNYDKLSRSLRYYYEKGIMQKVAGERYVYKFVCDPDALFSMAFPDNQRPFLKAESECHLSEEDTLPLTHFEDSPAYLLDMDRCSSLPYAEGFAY
# In short: as §1
# HSF1 = HSF1 (Homo sapiens, UniProt Q00613 1-529); settings: protein: recombinant; tags: N-terminal GST; chain copies: 3; dsDNA, one strand shown
# Chain of HSF1 (Q00613 whole entry): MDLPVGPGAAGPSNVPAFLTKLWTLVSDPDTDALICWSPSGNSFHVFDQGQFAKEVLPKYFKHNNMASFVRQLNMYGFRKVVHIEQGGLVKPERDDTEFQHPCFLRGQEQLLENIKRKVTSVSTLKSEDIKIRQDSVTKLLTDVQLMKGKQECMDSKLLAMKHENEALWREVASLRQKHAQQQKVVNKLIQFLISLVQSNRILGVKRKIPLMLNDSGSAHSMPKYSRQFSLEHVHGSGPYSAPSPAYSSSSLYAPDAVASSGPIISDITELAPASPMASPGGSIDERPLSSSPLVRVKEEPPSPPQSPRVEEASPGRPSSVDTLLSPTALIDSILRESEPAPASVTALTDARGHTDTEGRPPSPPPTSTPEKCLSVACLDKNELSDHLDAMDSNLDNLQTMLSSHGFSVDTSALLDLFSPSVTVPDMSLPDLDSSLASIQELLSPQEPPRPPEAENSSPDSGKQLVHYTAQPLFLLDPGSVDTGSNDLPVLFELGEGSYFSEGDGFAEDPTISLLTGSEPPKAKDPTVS
# In short: as §1
# SPIC = molecular target: T2, SPIC (Homo sapiens, UniProt Q8N5J4 1-248); settings: protein: recombinant; tags: N-terminal GST; dsDNA, one strand shown
# T2 sequence: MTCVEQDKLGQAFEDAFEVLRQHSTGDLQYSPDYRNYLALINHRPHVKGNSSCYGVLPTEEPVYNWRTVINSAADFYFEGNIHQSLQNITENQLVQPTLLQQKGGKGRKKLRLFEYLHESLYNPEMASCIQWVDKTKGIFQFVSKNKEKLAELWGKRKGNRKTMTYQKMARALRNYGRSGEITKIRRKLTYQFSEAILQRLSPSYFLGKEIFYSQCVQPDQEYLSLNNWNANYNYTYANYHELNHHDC
# In short: as §1
# ELF4 = ELF4 (Homo sapiens, UniProt Q99607 1-663); settings: protein: recombinant; tags: N-terminal GST; dsDNA, one strand shown
# Chain of ELF4 (Q99607 whole entry): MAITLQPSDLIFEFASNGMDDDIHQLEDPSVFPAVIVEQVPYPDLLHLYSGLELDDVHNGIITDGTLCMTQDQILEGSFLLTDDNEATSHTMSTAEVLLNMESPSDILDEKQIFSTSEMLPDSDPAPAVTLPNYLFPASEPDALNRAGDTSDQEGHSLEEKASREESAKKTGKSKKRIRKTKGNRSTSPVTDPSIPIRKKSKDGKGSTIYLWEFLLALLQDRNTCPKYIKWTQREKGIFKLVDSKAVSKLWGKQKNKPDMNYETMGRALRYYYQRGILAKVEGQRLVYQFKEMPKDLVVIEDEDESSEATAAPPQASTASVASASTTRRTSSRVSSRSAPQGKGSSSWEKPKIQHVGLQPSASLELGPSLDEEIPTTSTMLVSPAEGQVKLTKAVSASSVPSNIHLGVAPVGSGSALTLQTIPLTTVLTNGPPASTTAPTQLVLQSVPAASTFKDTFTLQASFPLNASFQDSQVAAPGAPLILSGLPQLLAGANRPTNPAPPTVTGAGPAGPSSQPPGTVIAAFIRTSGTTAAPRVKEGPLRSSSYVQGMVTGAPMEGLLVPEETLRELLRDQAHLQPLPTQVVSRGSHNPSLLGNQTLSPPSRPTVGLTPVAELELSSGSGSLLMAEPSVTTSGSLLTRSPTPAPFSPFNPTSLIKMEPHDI
# In short: as §1
# ELK4 = molecular target: T3, ELK4 (Homo sapiens, UniProt P28324-2 1-405); settings: protein: recombinant; tags: N-terminal GST; dsDNA, one strand shown
# T3 sequence: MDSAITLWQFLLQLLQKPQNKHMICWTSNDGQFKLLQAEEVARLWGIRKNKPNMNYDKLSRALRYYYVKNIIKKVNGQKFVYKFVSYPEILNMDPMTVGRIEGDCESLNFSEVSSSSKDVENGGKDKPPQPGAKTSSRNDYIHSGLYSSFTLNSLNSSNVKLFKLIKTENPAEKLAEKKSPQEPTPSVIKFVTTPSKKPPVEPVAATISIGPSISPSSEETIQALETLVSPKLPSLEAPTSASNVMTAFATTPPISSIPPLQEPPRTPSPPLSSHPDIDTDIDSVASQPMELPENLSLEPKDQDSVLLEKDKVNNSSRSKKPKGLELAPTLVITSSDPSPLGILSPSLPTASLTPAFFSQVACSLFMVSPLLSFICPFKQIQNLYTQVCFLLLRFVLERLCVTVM
# In short: as §1
# ETV2 = molecular target: T4, ETV2 (Homo sapiens, UniProt O00321 1-342); settings: protein: recombinant; tags: N-terminal GST; dsDNA, one strand shown
# T4 sequence: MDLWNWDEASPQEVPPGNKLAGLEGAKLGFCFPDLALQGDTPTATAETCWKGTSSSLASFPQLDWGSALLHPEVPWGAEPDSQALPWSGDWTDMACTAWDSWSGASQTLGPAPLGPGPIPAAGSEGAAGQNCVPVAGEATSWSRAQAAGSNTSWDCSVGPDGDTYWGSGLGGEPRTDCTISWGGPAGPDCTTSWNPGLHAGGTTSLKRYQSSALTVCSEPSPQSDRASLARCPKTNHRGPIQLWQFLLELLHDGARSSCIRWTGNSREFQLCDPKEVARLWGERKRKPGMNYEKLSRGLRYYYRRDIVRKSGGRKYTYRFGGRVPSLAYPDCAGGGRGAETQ
# In short: as §1
# ELF3 = molecular target: T5, ELF3 (Homo sapiens, UniProt P78545 1-371); settings: protein: recombinant; tags: N-terminal GST; dsDNA, one strand shown
# T5 sequence: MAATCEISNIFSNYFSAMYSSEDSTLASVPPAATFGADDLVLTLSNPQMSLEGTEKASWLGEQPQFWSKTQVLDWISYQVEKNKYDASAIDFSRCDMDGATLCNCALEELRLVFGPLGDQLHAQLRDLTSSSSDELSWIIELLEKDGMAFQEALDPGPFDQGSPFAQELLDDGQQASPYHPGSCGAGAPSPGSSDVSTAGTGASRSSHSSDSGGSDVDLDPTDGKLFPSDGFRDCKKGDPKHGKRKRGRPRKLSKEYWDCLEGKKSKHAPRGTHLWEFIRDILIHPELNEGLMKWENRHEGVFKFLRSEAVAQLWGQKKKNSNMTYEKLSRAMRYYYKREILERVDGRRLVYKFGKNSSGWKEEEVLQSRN
# In short: as §1
# CRX = CRX (Homo sapiens, UniProt O43186 1-299); settings: protein: recombinant; tags: N-terminal GST; dsDNA, one strand shown
# Chain of CRX (O43186 whole entry): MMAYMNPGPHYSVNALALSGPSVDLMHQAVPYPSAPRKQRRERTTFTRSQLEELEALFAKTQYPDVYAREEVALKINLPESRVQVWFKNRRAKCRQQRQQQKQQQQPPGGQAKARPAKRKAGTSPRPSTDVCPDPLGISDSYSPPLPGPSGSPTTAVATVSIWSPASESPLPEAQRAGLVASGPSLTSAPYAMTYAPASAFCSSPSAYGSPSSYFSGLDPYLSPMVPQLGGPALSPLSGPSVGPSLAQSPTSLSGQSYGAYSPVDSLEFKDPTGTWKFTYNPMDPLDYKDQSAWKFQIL
# In short: as §1
# ETV1 = ETV1 (Homo sapiens, UniProt P50549 1-477); settings: protein: recombinant; tags: N-terminal GST; dsDNA, one strand shown
# Chain of ETV1 (P50549 whole entry): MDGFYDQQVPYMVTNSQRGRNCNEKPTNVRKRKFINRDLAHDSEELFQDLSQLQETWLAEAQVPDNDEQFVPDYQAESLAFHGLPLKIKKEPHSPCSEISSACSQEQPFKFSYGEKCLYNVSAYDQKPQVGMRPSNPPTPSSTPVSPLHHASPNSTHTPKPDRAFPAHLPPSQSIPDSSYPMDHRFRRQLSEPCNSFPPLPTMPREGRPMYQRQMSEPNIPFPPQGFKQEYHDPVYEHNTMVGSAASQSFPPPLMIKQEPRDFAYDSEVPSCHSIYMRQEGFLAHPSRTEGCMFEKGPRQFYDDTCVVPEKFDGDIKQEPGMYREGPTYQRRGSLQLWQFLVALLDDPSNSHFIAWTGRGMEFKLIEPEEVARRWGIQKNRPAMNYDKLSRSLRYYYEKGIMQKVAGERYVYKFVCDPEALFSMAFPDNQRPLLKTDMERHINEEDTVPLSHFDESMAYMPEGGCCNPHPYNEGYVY
# In short: as §1
# ERF = molecular target: T6, ERF (Homo sapiens, UniProt P50548 1-548); settings: protein: recombinant; tags: N-terminal GST; dsDNA, one strand shown
# T6 sequence: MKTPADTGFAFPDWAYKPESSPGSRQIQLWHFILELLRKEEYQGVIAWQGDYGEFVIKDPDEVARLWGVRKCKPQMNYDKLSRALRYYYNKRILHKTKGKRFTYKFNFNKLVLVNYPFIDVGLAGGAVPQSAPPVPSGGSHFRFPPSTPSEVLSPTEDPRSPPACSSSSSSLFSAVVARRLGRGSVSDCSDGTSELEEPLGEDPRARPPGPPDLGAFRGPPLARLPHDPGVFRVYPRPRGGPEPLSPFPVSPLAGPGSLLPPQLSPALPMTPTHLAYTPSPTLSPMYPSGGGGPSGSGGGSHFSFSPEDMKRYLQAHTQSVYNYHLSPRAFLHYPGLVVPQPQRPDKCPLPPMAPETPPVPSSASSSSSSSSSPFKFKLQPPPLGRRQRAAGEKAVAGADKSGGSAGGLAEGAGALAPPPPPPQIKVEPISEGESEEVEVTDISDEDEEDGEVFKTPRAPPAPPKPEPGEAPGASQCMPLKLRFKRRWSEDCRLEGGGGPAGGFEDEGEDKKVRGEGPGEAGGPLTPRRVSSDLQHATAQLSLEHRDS
# In short: as §1
# ETV3L = molecular target: T7, ETV3L (Homo sapiens, UniProt Q6ZN32 1-361); settings: protein: recombinant; tags: N-terminal GST; dsDNA, one strand shown
# T7 sequence: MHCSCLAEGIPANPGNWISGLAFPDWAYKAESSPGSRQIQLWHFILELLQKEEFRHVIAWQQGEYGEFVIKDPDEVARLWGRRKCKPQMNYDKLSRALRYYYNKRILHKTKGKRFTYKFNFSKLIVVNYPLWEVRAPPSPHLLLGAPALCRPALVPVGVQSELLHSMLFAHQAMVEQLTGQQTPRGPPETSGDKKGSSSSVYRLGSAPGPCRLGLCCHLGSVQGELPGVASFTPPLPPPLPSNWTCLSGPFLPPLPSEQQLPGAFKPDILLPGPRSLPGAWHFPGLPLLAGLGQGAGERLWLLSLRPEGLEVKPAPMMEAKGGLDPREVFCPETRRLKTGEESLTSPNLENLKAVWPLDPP
# In short: as §1
# ETS2 = molecular target: T8, ETS2 (Homo sapiens, UniProt P15036 1-469); settings: protein: recombinant; tags: N-terminal GST; dsDNA, one strand shown
# T8 sequence: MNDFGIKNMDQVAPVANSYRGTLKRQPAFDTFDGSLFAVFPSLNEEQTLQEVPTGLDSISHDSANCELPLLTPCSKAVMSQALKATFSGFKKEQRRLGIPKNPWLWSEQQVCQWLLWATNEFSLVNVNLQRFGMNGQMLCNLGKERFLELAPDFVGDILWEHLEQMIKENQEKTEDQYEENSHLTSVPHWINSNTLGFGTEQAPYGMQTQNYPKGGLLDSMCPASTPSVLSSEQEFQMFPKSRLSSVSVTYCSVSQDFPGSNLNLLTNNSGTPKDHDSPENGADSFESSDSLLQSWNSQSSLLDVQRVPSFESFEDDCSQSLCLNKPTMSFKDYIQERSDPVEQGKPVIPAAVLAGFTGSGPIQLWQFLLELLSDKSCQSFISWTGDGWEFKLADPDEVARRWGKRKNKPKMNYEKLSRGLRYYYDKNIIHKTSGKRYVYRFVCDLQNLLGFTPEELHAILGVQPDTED
# In short: as §1
# SPDEF = molecular target: T9, SPDEF (Homo sapiens, UniProt O95238 1-335); settings: protein: recombinant; tags: N-terminal GST; dsDNA, one strand shown
# T9 sequence: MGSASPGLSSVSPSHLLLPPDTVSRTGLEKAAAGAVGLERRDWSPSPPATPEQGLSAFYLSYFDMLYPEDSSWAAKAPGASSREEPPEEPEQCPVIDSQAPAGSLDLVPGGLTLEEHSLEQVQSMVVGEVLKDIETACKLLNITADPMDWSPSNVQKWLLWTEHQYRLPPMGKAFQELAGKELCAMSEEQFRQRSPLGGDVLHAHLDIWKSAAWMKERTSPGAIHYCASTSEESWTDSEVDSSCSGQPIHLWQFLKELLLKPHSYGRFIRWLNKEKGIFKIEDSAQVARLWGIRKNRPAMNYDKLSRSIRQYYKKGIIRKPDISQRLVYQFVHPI
# In short: as §1
# ETV7 = molecular target: T10, ETV7 (Homo sapiens, UniProt Q9Y603 1-341); settings: protein: recombinant; tags: N-terminal GST; dsDNA, one strand shown
# T10 sequence: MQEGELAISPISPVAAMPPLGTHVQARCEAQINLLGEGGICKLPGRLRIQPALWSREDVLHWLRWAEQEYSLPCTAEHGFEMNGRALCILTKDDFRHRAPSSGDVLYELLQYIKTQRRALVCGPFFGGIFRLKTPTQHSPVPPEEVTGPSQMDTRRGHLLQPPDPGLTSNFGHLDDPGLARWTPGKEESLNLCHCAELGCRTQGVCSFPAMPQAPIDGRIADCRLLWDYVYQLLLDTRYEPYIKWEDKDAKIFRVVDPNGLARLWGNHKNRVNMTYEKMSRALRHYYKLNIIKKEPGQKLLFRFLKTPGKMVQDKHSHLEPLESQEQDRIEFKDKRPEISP
# In short: as §1
# ELF5 = molecular target: T11, ELF5 (Homo sapiens, UniProt Q9UKW6-2 1-255); settings: protein: recombinant; tags: N-terminal GST; dsDNA, one strand shown
# T11 sequence: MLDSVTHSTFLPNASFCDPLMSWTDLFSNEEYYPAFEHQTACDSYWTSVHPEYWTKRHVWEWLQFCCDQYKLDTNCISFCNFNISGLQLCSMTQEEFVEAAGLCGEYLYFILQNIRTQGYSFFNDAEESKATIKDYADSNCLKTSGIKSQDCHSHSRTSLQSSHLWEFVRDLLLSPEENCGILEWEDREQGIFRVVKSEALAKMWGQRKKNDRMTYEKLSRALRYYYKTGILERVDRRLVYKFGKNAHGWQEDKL
# In short: as §1
# ETV3 = molecular target: T12, ETV3 (Homo sapiens, UniProt P41162-2 1-143); settings: protein: recombinant; tags: N-terminal GST; dsDNA, one strand shown
# T12 sequence: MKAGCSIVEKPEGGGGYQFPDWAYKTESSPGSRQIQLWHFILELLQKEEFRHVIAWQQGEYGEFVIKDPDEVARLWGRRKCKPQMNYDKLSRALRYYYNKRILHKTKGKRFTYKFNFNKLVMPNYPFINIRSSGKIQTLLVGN
# In short: as §1
# ETV6 = ETV6 (Homo sapiens, UniProt P41212 1-452); settings: protein: recombinant; tags: N-terminal GST; dsDNA, one strand shown
# Chain of ETV6 (P41212 whole entry): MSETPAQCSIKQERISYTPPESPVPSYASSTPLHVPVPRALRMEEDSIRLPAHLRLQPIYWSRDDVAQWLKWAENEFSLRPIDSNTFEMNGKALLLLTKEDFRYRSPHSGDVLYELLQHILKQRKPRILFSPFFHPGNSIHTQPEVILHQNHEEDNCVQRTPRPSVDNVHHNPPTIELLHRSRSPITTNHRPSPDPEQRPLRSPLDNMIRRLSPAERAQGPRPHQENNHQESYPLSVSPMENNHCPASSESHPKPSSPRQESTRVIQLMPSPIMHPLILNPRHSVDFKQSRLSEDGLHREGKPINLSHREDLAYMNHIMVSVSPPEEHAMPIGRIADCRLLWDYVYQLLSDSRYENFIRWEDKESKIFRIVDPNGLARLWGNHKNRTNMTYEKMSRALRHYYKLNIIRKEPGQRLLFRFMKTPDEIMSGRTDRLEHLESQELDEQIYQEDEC
# In short: as §1
sequence,measurement,setting,value
CTTGCC,binding signal,FEV,"1.29 fold enrichment (6-mer frequency, TF over GST control)"
same,binding signal,ETV5,"1.17 fold enrichment (6-mer frequency, TF over GST control)"
same,binding signal,HSF1,"1.1 fold enrichment (6-mer frequency, TF over GST control)"
same,binding signal,SPIC,"1.66 fold enrichment (6-mer frequency, TF over GST control)"
same,binding signal,ELF4,"1.26 fold enrichment (6-mer frequency, TF over GST control)"
same,binding signal,ELK4,"1.17 fold enrichment (6-mer frequency, TF over GST control)"
same,binding signal,ETV2,"1.24 fold enrichment (6-mer frequency, TF over GST control)"
same,binding signal,ELF3,"1.43 fold enrichment (6-mer frequency, TF over GST control)"
same,binding signal,CRX,"1.1 fold enrichment (6-mer frequency, TF over GST control)"
same,binding signal,ETV1,"1.25 fold enrichment (6-mer frequency, TF over GST control)"
same,binding signal,ERF,"1.33 fold enrichment (6-mer frequency, TF over GST control)"
same,binding signal,ETV3L,"1.31 fold enrichment (6-mer frequency, TF over GST control)"
same,binding signal,ETS2,"1.3 fold enrichment (6-mer frequency, TF over GST control)"
same,binding signal,SPDEF,"1.44 fold enrichment (6-mer frequency, TF over GST control)"
same,binding signal,ETV7,"1.54 fold enrichment (6-mer frequency, TF over GST control)"
same,binding signal,ELF5,"1.29 fold enrichment (6-mer frequency, TF over GST control)"
same,binding signal,ETV3,"1.33 fold enrichment (6-mer frequency, TF over GST control)"
same,binding signal,ETV6,"1.08 fold enrichment (6-mer frequency, TF over GST control)"
